Results filed as inconclusive are left out. For some of these results: Potency and affinity values are given separately. Calls of active or inactive are those of the source. No stated cut-off is given here; in the data, active means fluorescence slope change above about 50%; inconclusive means mostly about 31% to 49%; inactive means weaker than that.
Target: ATP-dependent translocase ABCB1 (Homo sapiens) (UniProt P08183)
Sequence (P08183 whole entry, looked up): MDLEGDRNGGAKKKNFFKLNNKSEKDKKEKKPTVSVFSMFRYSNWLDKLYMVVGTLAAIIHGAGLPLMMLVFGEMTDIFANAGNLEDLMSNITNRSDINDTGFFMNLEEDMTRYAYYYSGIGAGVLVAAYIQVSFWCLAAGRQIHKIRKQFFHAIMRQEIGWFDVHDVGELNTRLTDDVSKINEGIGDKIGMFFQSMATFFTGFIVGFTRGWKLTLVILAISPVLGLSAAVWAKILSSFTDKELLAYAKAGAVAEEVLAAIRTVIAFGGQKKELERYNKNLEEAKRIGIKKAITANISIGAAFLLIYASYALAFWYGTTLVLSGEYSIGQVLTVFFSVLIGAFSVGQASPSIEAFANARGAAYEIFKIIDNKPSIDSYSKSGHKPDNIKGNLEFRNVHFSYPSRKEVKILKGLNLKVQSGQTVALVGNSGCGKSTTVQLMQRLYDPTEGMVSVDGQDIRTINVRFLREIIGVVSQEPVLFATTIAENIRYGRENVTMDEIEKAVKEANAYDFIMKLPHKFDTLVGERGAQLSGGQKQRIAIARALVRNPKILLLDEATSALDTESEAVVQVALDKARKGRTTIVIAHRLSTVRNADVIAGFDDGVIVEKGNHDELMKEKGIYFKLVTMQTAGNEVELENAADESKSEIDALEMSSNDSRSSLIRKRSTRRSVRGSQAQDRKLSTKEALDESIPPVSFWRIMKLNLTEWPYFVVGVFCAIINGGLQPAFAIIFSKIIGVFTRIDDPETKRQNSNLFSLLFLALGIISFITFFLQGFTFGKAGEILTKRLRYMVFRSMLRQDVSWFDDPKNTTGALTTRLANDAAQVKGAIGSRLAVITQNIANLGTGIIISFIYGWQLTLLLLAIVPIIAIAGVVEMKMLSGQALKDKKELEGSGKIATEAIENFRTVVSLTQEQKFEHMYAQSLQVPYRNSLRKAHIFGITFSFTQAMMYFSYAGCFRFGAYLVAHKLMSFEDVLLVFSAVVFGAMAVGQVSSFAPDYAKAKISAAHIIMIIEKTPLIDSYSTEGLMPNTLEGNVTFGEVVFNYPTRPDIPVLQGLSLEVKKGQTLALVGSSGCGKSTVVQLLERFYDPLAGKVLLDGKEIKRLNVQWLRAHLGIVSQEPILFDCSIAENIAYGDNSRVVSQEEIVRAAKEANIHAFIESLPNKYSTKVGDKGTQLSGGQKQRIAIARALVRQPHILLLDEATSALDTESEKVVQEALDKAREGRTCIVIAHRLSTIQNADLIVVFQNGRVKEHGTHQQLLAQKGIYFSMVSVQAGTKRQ
Assay: MDR1 (ABCB1) efflux transporter inhibition, cell-based (AID 377)
Conditions: MDR1-expressing cells, fluorescent substrate accumulation slope; stronger effect = higher value; concentration not given here
For `CNCCC(Oc1ccc(C(F)(F)F)cc1)c1ccccc1` (stereo unspecified), the fluorescence slope change was 110% (active).
For `C[N+]1(C)CCCC(OC(=O)C(O)(c2ccccc2)c2ccccc2)C1` (stereo unspecified), the fluorescence slope change was 13% (inactive).
In the case of `CC1=C(/C=C/C(C)=C/C=C/C(C)=C\C(=O)O)C(C)(C)CCC1`, the fluorescence slope change is reported as 188% (active).

Tested on: not listed separately
Assay: polyglutamine-triggered caspase-3 activation inhibitors, cell-based (AID 1583)
Conditions: polyglutamine-induced caspase-3 activation, cell assay; stronger effect = higher value; concentration not given here
In the case of `COC(=O)[C@H](c1ccccc1Cl)N1CCc2sccc2C1`, the inhibition is reported as 62%.
Work on `CC(C)NCC(O)COc1cccc2ccccc12` (stereo unspecified) yielded an inhibition of -12.7%.
In the case of `CN(C)c1nc(N(C)C)nc(N(C)C)n1`, the inhibition is reported as -2.79%.
`C[N+]1(C)CCCC(OC(=O)C(O)(c2ccccc2)c2ccccc2)C1` (stereo unspecified) showed an inhibition of -22.1%.
In the case of `CC(C(=O)O)c1ccc(-c2ccccc2)c(F)c1` (stereo unspecified), the inhibition is reported as 20.8%.
In the case of `CC(C)NCC(O)COc1ccc(CC(N)=O)cc1` (stereo unspecified), the inhibition is reported as 16.6%.
With `Nc1ncnc2c1ncn2[C@@H]1O[C@H](CO)[C@@H](O)[C@@H]1O` the inhibition was 13.4%.

Tested on: not listed separately
Assay: suppressors of polyQ aggregation in yeast, 75Q-TubU reporter (AID 1593)
Conditions: Yeast 75Q polyglutamine aggregation reporter
For `COC(=O)[C@H](c1ccccc1Cl)N1CCc2sccc2C1`, the score was 1.18.
For `CC(C)NCC(O)COc1cccc2ccccc12` (stereo unspecified), the score was 1.12.
Work on `CN(C)c1nc(N(C)C)nc(N(C)C)n1` yielded a score of 1.33.
Compound `C[N+]1(C)CCCC(OC(=O)C(O)(c2ccccc2)c2ccccc2)C1` (stereo unspecified) has a score of 1.26.
Compound `CC(C(=O)O)c1ccc(-c2ccccc2)c(F)c1` (stereo unspecified) has a score of 0.
For `CC(C)NCC(O)COc1ccc(CC(N)=O)cc1` (stereo unspecified), the score was 1.42.
For `Nc1ncnc2c1ncn2[C@@H]1O[C@H](CO)[C@@H](O)[C@@H]1O`, the score was 1.04.

Tested on: not listed separately
Assay: rescue of polyQ-huntingtin neuronal dysfunction in worms, whole organism, C. elegans mechanosensory neurons, N-terminal huntingtin (AID 1599)
Conditions: touch response, stronger effect = higher value
Work on `COC(=O)[C@H](c1ccccc1Cl)N1CCc2sccc2C1` yielded a rescue above control of 1.25.
`CC(C)NCC(O)COc1cccc2ccccc12` (stereo unspecified) gave a rescue above control of -3.83.
Work on `CN(C)c1nc(N(C)C)nc(N(C)C)n1` yielded a rescue above control of 6.66.
Compound `C[N+]1(C)CCCC(OC(=O)C(O)(c2ccccc2)c2ccccc2)C1` (stereo unspecified) has a rescue above control of -3.59.
`CC(C(=O)O)c1ccc(-c2ccccc2)c(F)c1` (stereo unspecified) showed a rescue above control of 19.
With `CC(C)NCC(O)COc1ccc(CC(N)=O)cc1` (stereo unspecified) the rescue above control was -0.75.
`Nc1ncnc2c1ncn2[C@@H]1O[C@H](CO)[C@@H](O)[C@@H]1O` showed a rescue above control of -14.3.

Tested on: not listed separately
Assay: inhibitors of mitochondrial cytochrome c release, biochemical, purified mitochondria (AID 1603);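 further: mouse liver mitochondria challenged with calcium chloride; signal normalized to the plate average as 100%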
Conditions: stronger effect = lower value
`COC(=O)[C@H](c1ccccc1Cl)N1CCc2sccc2C1` showed a cytochrome c release ratio of 0.98.
Work on `CC(C)NCC(O)COc1cccc2ccccc12` (stereo unspecified) yielded a cytochrome c release ratio of 1.04.
For `CN(C)c1nc(N(C)C)nc(N(C)C)n1`, the cytochrome c release ratio was 1.53.
`C[N+]1(C)CCCC(OC(=O)C(O)(c2ccccc2)c2ccccc2)C1` (stereo unspecified) showed a cytochrome c release ratio of 1.17.
`CC(C(=O)O)c1ccc(-c2ccccc2)c(F)c1` (stereo unspecified) gave a cytochrome c release ratio of 0.68.
`CC(C)NCC(O)COc1ccc(CC(N)=O)cc1` (stereo unspecified) gave a cytochrome c release ratio of 0.86.
For `Nc1ncnc2c1ncn2[C@@H]1O[C@H](CO)[C@@H](O)[C@@H]1O`, the cytochrome c release ratio was 1.16.
